In PubChem BioAssay (NCI):
Several values for one entry are separate records, joined by “and”; a condition that tells them apart may be missing. Identical values can stand only once. Compounds without any hit were thinned out: in the full panel of roughly 83,000, 20% have a hit.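 Assay: single dose, 48 h. Readout: percent growth (0 = no net growth; negative = cell death). Active: <10.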 Unmarked numbers belong to inactive results. Activity calls are given as the source filed them.

Tested on: MDA-MB-468 breast
Test: NCI-60 one-dose screen, 48 h (100 = growth as untreated, 0 = no growth, -100 = all killed)
Conditions: 10 µM unless noted

Compared with `O=C(CCCCC(=O)Nc1ccc2c(c1)/C(=C/c1ccc[nH]1)C(=O)N2)NO`, `Cc1ccc(-c2nc(/C=C3/C(=O)Nc4ccccc43)c3ccccn23)cc1` is higher in growth: 49% for the first, 69.6% for the second.

Going from `CSc1nc2ccccc2cc1/C=[N+](\[O-])c1ccccc1` to `Nc1nc(-c2cccc([N+](=O)[O-])c2)c(N=Nc2ccccc2Cl)s1`, the growth falls from 88% to 55.2%.

Going from `O=C(Nc1cccc(Cn2c(=O)[nH]c3ccc(Oc4ncccn4)cc3c2=O)c1)c1cccc(F)c1` to `COc1ccc(-c2cc(-c3nnc(SCC(=O)Nc4ccc(/C(C)=N\O)cc4)n3-c3ccccc3)c3cc(OC)ccc3n2)cc1`, the growth rises from 49.8% to 62.4%.

Compared with `Cc1ccc(C)c2c1sc1nc(N3CCOCC3)c(C#N)c(=O)n12`, `COc1ccc(-n2c(C(O)c3ccccc3)nn(CN3CCOCC3)c2=S)cc1` (stereo not given) is higher in growth: 86.9% for the first, 97.5% for the second.

Going from `O=C(Nc1nc2ccc([N+](=O)[O-])cc2s1)Nc1ccccc1Cl` to `COc1ccccc1NC(=O)N=Nc1c(O)[nH]c2ccccc12`, the growth rises from 58.5% to 86.1%.

Going from `C[C@H]1c2cccc(O)c2C(O)=C2C(=O)[C@]3(O)C(O)=C(C(N)=O)C(=O)[C@@H](N(C)C)[C@@H]3[C@@H](O)[C@@H]21` to `CC(=O)OC[C@H]1O[C@@H](n2c(=O)cc(N)[nH]c2=O)C(OC(C)=O)[C@@H]1OC(C)=O` (stereo not given in full), the growth rises from 41.8% to 98.8%.

Going from `CCN(CC)CCCC(C)Nc1cc(O)cc2cccnc12` (stereo not given) to `CCN(CC)CCCC(C)Nc1ccnc2ccc(Oc3ccccc3)cc12` (stereo not given), the growth falls from 73.9% to 54.7%.

Compared with `CCNC(=O)Oc1ccc(/C(=C(\C)c2ccc(Cl)cc2)c2ccc(OCCN3CCCCC3)cc2)cc1`, `COCCOC(=O)NC(=O)Nc1ccc(/C(=N/O)c2ccc(Cl)cc2)cc1` is lower in growth: 56.5% for the first, 19.8% for the second.

Going from `COc1ccc(C2CC(c3ccc4c(c3)OCO4)=NN2C=O)cc1` (stereo not given) to `COc1ccc(C2C=C(c3ccc(OC)c(OC)c3)N=C3SC=C(C)N32)c(Br)c1` (stereo not given), the growth rises from 93.3% to 95.9%.

Going from `CCOC(=O)C(O)C(O)C(=O)OCC` (stereo not given) to `CCCCOc1c(N)cc(Cl)cc1C(=O)OCCN(CC)CC`, the growth rises from 102% to 112%.

First: COc1cc(OC)c2sc(-c3ccc(-n4cncc4-c4ccc(OC)c(N)c4)cc3)nc2c1
Second: COc1ccc(/C=c2\sc3n(c2=O)C(c2cc(OC)c(OC)c(OC)c2)C=C(c2ccc(OC)c(OC)c2)N=3)cc1OC (stereo not given)
The growth of the first is lower: 80.6% for the first, 105% for the second.

First: C=C1C(=O)O[C@H]2[C@H]1CC/C(COC(=O)CCCCC(=O)OC/C1=C/CC[C@@]3(C)O[C@H]3[C@H]3OC(=O)C(=C)[C@@H]3CC1)=C\CC[C@@]1(C)O[C@@H]21
Second: CC1(C)CCCN1CCCN1c2ccccc2Sc2ccc(Cl)cc21
The growth of the first is higher: 45.5% for the first, 37.6% for the second.

First: O=Cc1ccc2nc(C(Cl)(Cl)Cl)ccc2c1
Second: Nc1ccc2c(c1)Cc1cc(Cl)c(Cl)cc1-2
The growth of the first is higher: 95.2% for the first, 34.4% for the second.

First: [2H]C1([2H])NC([2H])([2H])C([2H])([2H])N(c2ccc(Nc3ncc4cc(C(=O)N(C)C)n(C5CCCC5)c4n3)nc2)C1([2H])[2H]
Second: C=CCOc1ccc(/C(Cl)=N/N=C(\Cl)c2cc(OC)c(OC)c(OC)c2)cc1
The growth of the first is higher: 99.5% for the first, 23.3% for the second.

`Cc1cc(NCCN(C(C)C)C(C)C)nc(/N=C(\N)Nc2ccc(Cl)c(C(F)(F)F)c2)n1` was tested, and the growth was -98.6% (active).
`COc1ccc(-c2nc3sccn3c2-c2ccnc(NCCCNS(=O)(=O)c3ccc(F)cc3)n2)cc1` was tested, and the growth was 6.78% (active).
In the case of `CC[N+](CC)(CCCC(C)[N+]1(Cc2ccccc2)C(C)=CC=C1C)Cc1ccccc1` (stereo not given), the growth is reported as -12.8% (active).
With `CN(C)CCCn1c(=O)c2ccccc2c2cnc3[nH]ccc3c21` the growth was -9.4% (active).
`CN(CCCN(C)CCC1CCCCC1)CCC1CCCCC1` was tested, and the growth was -76.1% (active).
In the case of `O=C1c2cc3c(cc2-c2c1c1ccc(F)cc1c(=O)n2C[C@H](O)[C@H](O)[C@H](O)CO)OCO3`, the growth is reported as -39.9% (active).
In the case of `N#Cc1c(NC(=O)c2ccccc2C(F)(F)F)sc2c1CCC(=O)C2`, the growth is reported as -0.286% (active).
For `CC(C)(CCN=C(N)Nc1ccccn1)c1ccc(C(F)(F)F)cc1`, the growth was 3.96% (active).
In the case of `N#CC(C#N)=C/C=C/c1cccc([N+](=O)[O-])c1`, the growth is reported as -56.4% (active) and -30.4% (active).
In the case of `O=C(CSc1nc2ccc([N+](=O)[O-])cc2[nH]1)Nc1ccc([N+](=O)[O-])cc1`, the growth is reported as -12.4% (active).
In the case of `CCO/C=N/C1=C(C#N)C(c2ccc(F)cc2)c2sc3c(CC)cccc3c2O1` (stereo not given), the growth is reported as 7.27% (active).
`CN(C)c1ccc(/C=C2/C=C(c3ccccc3)OC2=O)cc1` was tested, and the growth was -8.42% (active).
